HEK cytotox = cytotoxic compounds in HEK 293 cells; 94,000 compounds, 6.6% hits; Potency, µM (doses to about 115 µM), hits mostly inhibitors; AID 1345083; HEK 293 viability, ATP luminescence (CellTiter-Glo), 48-72 h; further: nearly all actives have a fitted effect of over 60% in size
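CellTiter-Glo luminescence (cellular ATP) was read after 48 or 72 hr of compound exposure at 37 degree Celsius. Cells were HEK 293 plated at 250 cells/well.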
NIH3T3 tox = kills NIH 3T3 cells | AID 1345082 | NIH 3T3 viability, CellTiter-Glo ATP luminescence, 48-72 h | Potency, µM (top dose mostly 96.7 µM), most hits filed as inhibitors | 94,000 compounds, 4.3% hits; further: nearly all actives have a fitted effect of over 55% in size
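Cells were seeded at 400 per well, treated with pin-transferred compound, and kept 48 or 72 hr at 37 °C before CellTiter-Glo addition and luminescence imaging of cellular ATP.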
FLuc inh = Photinus pyralis luciferase inhibition; purified P. pyralis luciferase, luminescence, biochemical; 76,000 compounds, 2.5% hits; P08659; AID 1347043; Potency, µM (doses to about 115 µM), most hits filed as inhibitors; further: nearly all actives have a fitted effect of over 65% in size
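Purified P. pyralis luciferase (10nM final) in 50mM Tris acetate pH 7.5, 10mM Mg acetate, 0.01% Tween-20, 0.05% BSA with 10uM D-luciferin and 10uM ATP. Compounds titrated qHTS. Luminescence imaged on CCD.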
hNpr1 antagonist = blocks ANP-stimulated signaling of human Npr1 receptor. Potency, µM (top dose mostly 46.3 µM), actives largely listed as inhibitors. HEK293 hNpr1 GloSensor cGMP, ANP-stimulated luminescence. P16066. 76,000 compounds, 1.6% hits; calls by dose curve; further: nearly all actives have a fitted effect of over 60% in size
Target sequence (P16066 whole entry, looked up): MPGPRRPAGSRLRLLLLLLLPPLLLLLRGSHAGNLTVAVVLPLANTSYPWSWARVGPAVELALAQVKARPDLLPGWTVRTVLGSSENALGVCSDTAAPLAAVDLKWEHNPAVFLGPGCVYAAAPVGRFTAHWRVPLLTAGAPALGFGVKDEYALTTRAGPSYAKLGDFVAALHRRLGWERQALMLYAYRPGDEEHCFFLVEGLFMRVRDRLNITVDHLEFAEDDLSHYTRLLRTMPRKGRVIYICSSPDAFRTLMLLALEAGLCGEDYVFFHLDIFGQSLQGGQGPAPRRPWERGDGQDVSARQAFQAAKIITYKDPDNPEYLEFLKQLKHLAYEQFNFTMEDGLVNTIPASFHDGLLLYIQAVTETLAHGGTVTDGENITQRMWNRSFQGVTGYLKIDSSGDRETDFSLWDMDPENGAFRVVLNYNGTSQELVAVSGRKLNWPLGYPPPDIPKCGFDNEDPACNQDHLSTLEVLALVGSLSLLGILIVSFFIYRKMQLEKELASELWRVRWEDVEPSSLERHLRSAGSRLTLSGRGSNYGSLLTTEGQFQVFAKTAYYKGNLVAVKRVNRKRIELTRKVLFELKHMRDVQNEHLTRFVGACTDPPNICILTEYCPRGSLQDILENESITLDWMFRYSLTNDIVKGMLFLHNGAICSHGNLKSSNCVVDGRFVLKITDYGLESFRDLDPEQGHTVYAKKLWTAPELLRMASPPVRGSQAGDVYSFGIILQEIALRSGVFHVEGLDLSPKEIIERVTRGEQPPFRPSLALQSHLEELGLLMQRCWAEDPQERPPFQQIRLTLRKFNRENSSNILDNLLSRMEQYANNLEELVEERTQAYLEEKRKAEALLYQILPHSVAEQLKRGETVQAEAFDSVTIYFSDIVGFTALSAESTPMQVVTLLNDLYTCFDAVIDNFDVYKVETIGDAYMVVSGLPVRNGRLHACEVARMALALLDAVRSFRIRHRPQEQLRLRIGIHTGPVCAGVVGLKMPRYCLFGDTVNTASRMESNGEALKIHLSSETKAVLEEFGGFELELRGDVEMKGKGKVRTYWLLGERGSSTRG
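HEK293 cells stably expressing human Npr1 and cGMP GloSensor pGS-40F, loaded 2 h with 2% GloSensor reagent, given compound 30 min at room temperature. Luminescence read before and 20 min after 0.1 nM hNppA.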
Numbers stand for hits; – = inactive; ? = inconclusive; · = not tested or not shown. Hits are enriched below; roughly 11% of the tested compounds scored in any of these assays. Unless noted, the call rests on the fitted dose curve; in most records, active means well fitted curve in the direction sought with a large enough effect; inconclusive means small, poorly fitted or top-dose-only effect, or another doubt; inactive means no such curve, though single readings can be large; an effect the other way counts as inactive or inconclusive.

SMILES	HEK cytotox	NIH3T3 tox	FLuc inh	hNpr1 antagonist
O=C(NCc1ccccc1Cl)C1CCN(C(=O)c2ncn3c2COC(c2ccc(F)cc2)C3)CC1 (stereo not drawn)	–	–	?	–
Cc1ccc(C(=O)N2CCc3onc(-c4cccc5ccccc45)c3C2)cc1	40µM	?	–	–
O=C1[C@@H]2C[C@@H](CN2Cc2ccccc2)Oc2ccccc2N1Cc1ccccc1	63.1µM	?	–	–
Cn1c(CNC(=O)C2(Cc3ccccc3)CCCCC(=O)N2)nc2ccccc21 (stereo not drawn)	?	?	–	–
CN1c2cc(C(=O)N3CCN(c4ccccc4Cl)CC3)ccc2C(=O)N2CCCCC21 (stereo not drawn)	40µM	?	–	–
CC#CCn1cc2c3c(cccc31)[C@H](CC(C)C)N[C@H](C(=O)NCc1ccccc1)C2	63.1µM	?	–	–
Cn1ncc2c(C(=O)NCC3CC3)cc(-c3ccc(C(F)(F)F)cc3)nc21	32µM	?	·	·
COc1cc(F)ccc1-c1cnc2n[nH]c(-c3ccccc3)c2n1	?	?	–	–
C=CCN(C)C(=O)[C@@H]1Cc2cn(Cc3nccn3C)c3cccc(c23)[C@H](CC(C)C)N1	100µM	?	–	–
CC1(C(=O)NC2CCOCC2)CCCc2cnc(NCc3ccccc3)nc21 (stereo not drawn)	?	–	–	–
COc1cccc(-c2ccc(C(=O)N3CCC(N[S+](=O)([O-])c4cccs4)CC3)cc2)c1	18µM	16µM	·	·
COc1ccc(-c2ccc3ncc(Nc4ccccc4)n3n2)cc1OC	35µM	20µM	–	–
O=C(C1CCN(c2nccc(Nc3ccccc3Cl)n2)CC1)N1CCC(c2ccccc2)CC1	32µM	40µM	·	·
Cc1nn(-c2ccccc2)c2c1C(C1CC1)N(C1CCN(C(=O)c3ccc(Cl)cc3)CC1)C2=O (stereo not drawn)	–	–	·	·
Cc1noc(C)c1CCC(=O)NC1CCCc2c1[nH]c1ccccc21 (stereo not drawn)	?	?	–	–
O=C(Nc1ccc2c(c1)OCCO2)N1CCC(Cc2nncn2-c2ccccc2)CC1	–	–	·	·
COc1cccc(-c2cccc(C(=O)N3CCCC3C(=O)NC3CC3)c2)c1 (stereo not drawn)	?	–	·	·
OC(c1nc(Nc2cccc(C(F)(F)F)c2)n[nH]1)C1CC1 (stereo not drawn)	?	?	?	–
Cc1ccc(CC(=O)N2CCc3cn(C)c4cccc(c34)C2)cc1	79µM	?	–	–
O=C(NC[C@H]1COCc2nc3cc(C(F)(F)F)ccc3n21)C1CC1	?	–	–	–
COc1ccc(C(=O)N2CCC(c3nc(CCOCC4CCOCC4)no3)C2)cn1 (stereo not drawn)	–	–	·	·
COc1ccccc1CN1CCNc2cnc(Nc3ccccc3)cc2C1	89µM	?	–	–
CN(C(=O)CN1C(=O)C(c2ccccc2)=NC12CCCCC2)c1ccccc1	?	–	–	–
CC1=C(C(=O)OC(C)C)C(c2ccccc2Cl)CC(=O)N1Cc1cccc(F)c1 (stereo not drawn)	32µM	?	–	–
COc1cccc(C(=O)NC2CCN(c3ccc4nnc(-c5ccccc5)n4n3)C2)c1 (stereo not drawn)	–	–	·	·
SMILES	HEK cytotox	NIH3T3 tox	FLuc inh	hNpr1 antagonist
COc1ccc(F)cc1-c1cccc(C(=O)O)c1	–	–	·	·
CSc1ccc(-c2cccc(CN3CCC(N[S+](=O)([O-])c4ccc(C)cc4)CC3)c2)cc1	20µM	14µM	·	·
CC1(c2cccnc2)N(CC2CC2)C(=O)OC12CCN(C(=O)c1cccc(O)c1)CC2 (stereo not drawn)	–	35.5µM	–	–
CCN(CCOc1ccccc1)C(=O)c1ccoc1C	?	–	–	–
CSCC(=O)N[C@H]1CCN2C(=O)N(c3ccc(C(C)C)cc3)C(=O)[C@@H]2C1	–	–	32µM	–
CC(=O)N1CCO[C@@H](COc2ccccn2)[C@@H]1c1ccccc1	–	–	·	·
CCN(CC)C(=O)c1cccc(-c2ccc(OCCn3ccnc3)cc2)c1	45µM	?	–	–
C=CCNC(=O)c1cc2cccnn2n1	–	–	?	–
O=C1NC(=NC2CCCC2)C2(CCCN(CC3CCCCC3)C2)N1c1cccnc1 (stereo not drawn)	?	7.08µM	·	·
COc1ccc(CNC(=O)c2cccc3c2CCN3C(=O)c2ccc(F)cc2)cc1	–	–	–	–
O=C(NCCCc1ccccc1)c1n[nH]c2c1CN(C(=O)c1ccccc1F)CC2	?	35.5µM	–	–
Cn1cc(C(O)c2nc(Nc3ccc(OC(F)(F)F)cc3)n[nH]2)cn1 (stereo not drawn)	112µM	?	–	–
O=c1cc(N2CCOCC2)oc2c(-c3ccccc3O)nccc12	–	?	–	–
CC(=O)NC1(C)CCN(Cc2ccccc2-c2ccccc2Oc2ccccc2)C1 (stereo not drawn)	?	79µM	–	–
O=C(NC1CCCN(CCn2nc3n(c2=O)CCCC3)C1)c1ccncc1 (stereo not drawn)	–	–	·	·
O=C(NC1CC1)c1ccccc1OC1CN(Cc2cc(F)c(F)c(F)c2)C1	?	?	–	–
O=C(c1cccnc1)N1CC(CNc2ccccc2)C2(C1)CN(c1ccccc1)C2 (stereo not drawn)	?	?	–	–
Cc1ccc(Nc2ccnc(N3CCCC3C(=O)N3CCN(Cc4ccccc4)CC3)n2)cc1 (stereo not drawn)	14µM	35µM	·	·
COc1ccc(-c2cccc(C(=O)N3CCC(C#N)CC3)c2)nn1	?	–	·	·
CC#CCn1cc2c3c(cccc31)[C@H](CC(C)C)N[C@H](C(=O)NCCNC(C)=O)C2	100µM	?	–	–
COc1ccccc1CNC(=O)C1CCN(C(=O)c2ncn3c2COC(c2ccc(C)cc2)C3)CC1 (stereo not drawn)	–	–	?	–
O=C(NC1CCN(c2cc(-c3ccc(F)cc3)[nH]n2)C1)c1ccccc1 (stereo not drawn)	?	?	–	–
O=C(NCCCc1ccccc1)c1n[nH]c2c1CN(C(=O)c1c(F)cccc1F)CC2	17.8µM	?	–	–
COCCNC(=O)c1coc(COc2ccc3c(c2)C(c2ccc(C)cc2)N(C(=O)C2CC2)CC3)n1 (stereo not drawn)	25µM	?	–	–
CCN(C(=O)CN1C(=O)C(c2ccccc2)=NC12CCCCC2)c1cccc(C)c1	39.8µM	?	–	–
SMILES	HEK cytotox	NIH3T3 tox	FLuc inh	hNpr1 antagonist
CC1(C(=O)NC2CCN(Cc3ccccc3)CC2)CCCCC(=O)N1 (stereo not drawn)	–	–	–	–
COc1cccc(-c2cc(C(=O)NCc3ccccn3)c3cnn(C)c3n2)c1	79µM	?	·	·
CCS(=O)(=O)c1ccc2oc([C@H]3CCN(Cc4ccc(OC)cc4)C3)nc2c1	63.1µM	?	–	?
C[C@H]1CCCN1C(=O)c1nnc(COc2ccc(F)c(F)c2)n1-c1cccnc1	?	25µM	–	–
COCCCNC(=O)c1ccc2c(c1)C(O)CCCCCN2CCOC (stereo not drawn)	–	–	–	–
O=C(NCC1CCN(c2cc(-c3ccccc3)[nH]n2)CC1)c1n[nH]c2c1CCCC2	?	31.6µM	?	?
CC(NC(=O)c1cccc2c1CCN2C(=O)Nc1ccc(F)cc1)c1ccccn1 (stereo not drawn)	?	?	0.794µM	11.2µM

Assay outcomes (PubChem BioAssay)
